Screening results: PubChem, National Center for Advancing Translational Sciences (NCATS)
This is a sample that favours compounds with a hit; in the whole collection about 2.9% have one here.
EPAC2 antag: human EPAC2 antagonism, validation | 16,000 tested, 1.7% active | EPAC2 Rap1B BODIPY-GDP exchange, fluorescence | Q8WZA2 | AID 1645886 | Potency, µM (highest dose often 112 µM), for the others: at the highest dose activity, negative = inhibition, most hits filed as inhibitors;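 also: 100% = activation by cAMP agonist control; nearly all actives have a fitted effect of over 40% in size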
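Normalized against a 6.5 mM cAMP agonist control, compounds were tested on 100 nM EPAC2 exchanging Rap1B-bound BODIPY-GDP (250 nM) for 50 uM GDP. Fluorescence drop (ex 480, em 540 nm) was tracked at room temperature over 30 min at 5-min intervals.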
EPAC1 agonist: human EPAC1 agonism, validation | EPAC1 Rap1b BODIPY-GDP exchange, fluorescence | Potency, µM, inactives show max response, positive = active, actives largely listed as activators | 16,000 tested, 1% active; also: nearly all actives have a fitted effect of over 70% in size
Target sequence (O95398 whole entry, looked up): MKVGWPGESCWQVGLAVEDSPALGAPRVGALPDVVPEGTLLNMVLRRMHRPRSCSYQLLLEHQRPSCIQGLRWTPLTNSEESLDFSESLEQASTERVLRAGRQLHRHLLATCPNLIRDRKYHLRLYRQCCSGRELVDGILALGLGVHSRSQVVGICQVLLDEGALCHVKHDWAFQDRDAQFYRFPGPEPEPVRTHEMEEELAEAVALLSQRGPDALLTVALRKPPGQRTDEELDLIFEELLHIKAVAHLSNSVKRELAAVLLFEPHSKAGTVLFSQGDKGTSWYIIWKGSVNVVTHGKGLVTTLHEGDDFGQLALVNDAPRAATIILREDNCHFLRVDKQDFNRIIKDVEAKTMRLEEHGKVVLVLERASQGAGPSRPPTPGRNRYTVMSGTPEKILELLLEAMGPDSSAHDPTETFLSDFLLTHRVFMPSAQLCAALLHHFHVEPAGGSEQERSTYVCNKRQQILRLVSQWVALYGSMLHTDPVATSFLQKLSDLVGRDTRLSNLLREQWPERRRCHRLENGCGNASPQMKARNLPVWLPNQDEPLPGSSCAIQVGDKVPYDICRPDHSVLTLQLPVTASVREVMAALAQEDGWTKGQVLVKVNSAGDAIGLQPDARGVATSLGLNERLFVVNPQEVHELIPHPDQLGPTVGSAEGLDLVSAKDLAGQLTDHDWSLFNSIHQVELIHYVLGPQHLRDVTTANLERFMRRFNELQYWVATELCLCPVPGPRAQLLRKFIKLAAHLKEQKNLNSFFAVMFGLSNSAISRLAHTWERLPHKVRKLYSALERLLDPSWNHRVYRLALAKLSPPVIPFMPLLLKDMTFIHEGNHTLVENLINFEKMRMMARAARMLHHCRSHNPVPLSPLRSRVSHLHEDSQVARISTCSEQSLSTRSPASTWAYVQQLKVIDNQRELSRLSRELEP
* marks the source's active call; other numbers are inactive results; ! = not active in a repeat; [ ] = remark or other dose. Calls follow the shape of the dose curve; as a rule, active = well fitted curve in the direction sought with a large enough effect; inconclusive = small, poorly fitted or top-dose-only effect, or another doubt; inactive = no such curve, though single readings can be large; an effect the other way counts as inactive or inconclusive. Unless noted, % is scaled to controls: 0 for no effect and ±100 for the full control effect; potency is read from the fitted curve at half-maximal effect.

`COc1ccccc1-c1nc(NCc2cccnc2)c2ccccc2n1` gave EPAC2 antag -13.5% and EPAC1 agonist -20.6%.
For CCCCC[C@H](O)CC[C@H]1[C@H](O)CC(=O)[C@@H]1CCCCCCC(=O)O the results were EPAC2 antag -18.3%[11.4 µM] and EPAC1 agonist -13.6%.
For CS(=O)(=O)c1ccc(-c2cccc3c2OC(CNC(=O)c2ccnc(Cl)c2)C3)cc1 (centres undefined) the results were EPAC2 antag inconclusive and EPAC1 agonist 13.0%.
For COc1ccc(-n2c(=O)c(-c3cccs3)nc3cnc(N4CCOCC4)nc32)cc1 the results were EPAC2 antag -26.1% and EPAC1 agonist inconclusive.
`CCCCOc1ccc(CC(=O)NO)cc1` gave EPAC2 antag -10.0%[56.6 µM] and EPAC1 agonist inconclusive.
Screening Cc1cnc2ccccc2c1/C=C/c1ccc(N(C)C)cc1 returned EPAC2 antag -34.1% and EPAC1 agonist 100µM*.
For CN(C)c1ncc2nc(-c3cccs3)c(=O)n(CCC#N)c2n1 the results were EPAC2 antag 112.9% and EPAC1 agonist 100µM*.
Screening CCN(CC)CCCC(C)Nc1cc(/C=C/c2ccccc2Cl)nc2cc(Cl)ccc12 (centres undefined) returned EPAC2 antag -4.3% and EPAC1 agonist 18.9%.
`C#C[C@]1(OC(C)=O)CC[C@H]2[C@@H]3CCC4=C[C@@H](OC(C)=O)CC[C@@H]4[C@H]3CC[C@@]21C` gave EPAC2 antag inconclusive and EPAC1 agonist 44.7µM*!.
Cc1cccc(CNc2nc(-c3ccc4c(c3)OCO4)nc3ccccc23)c1 was read as EPAC2 antag inconclusive and EPAC1 agonist 112µM*.
Screening OCCN1CCN(CCCN2c3ccccc3Sc3ccc(Cl)cc32)CC1 returned EPAC2 antag 35.5µM*! and EPAC1 agonist 1.9%.
C=C1C[C@]23C[C@@]1(O)CC[C@H]2[C@@]12C=C[C@H](O)[C@@](C)(C(=O)O1)[C@H]2[C@@H]3C(=O)O was read as EPAC2 antag -43.0%[56.6 µM] and EPAC1 agonist 44.7µM*.
For OCC1OC(Oc2cccc3cccnc23)C(O)C(O)C1O (centres undefined) the results were EPAC2 antag -6.9% and EPAC1 agonist 1.1%.
Screening Brc1c(Br)c(Br)c2n[nH]nc2c1Br returned EPAC2 antag 39.8µM* and EPAC1 agonist -24.7%.
CCC1OC(=O)C[C@@H](O)[C@H](C)[C@@H](O[C@@H]2O[C@H](C)C[C@H](N(C)C)[C@H]2O)[C@@H](CC=O)C[C@@H](C)C(=O)/C=C/[C@]2(C)OC2C1C (some centres undefined) was read as EPAC2 antag 9.7% and EPAC1 agonist -5.6%.
`CCCCC(O)c1ccccc1` (centres undefined) gave EPAC2 antag 3.9% and EPAC1 agonist -8.1%.
For CN(C)Cc1ccccc1-c1nc(N2CCOCC2)c2ccccc2n1 the results were EPAC2 antag -4.0% and EPAC1 agonist 3.0%.
`O=C1OC(c2ccc(O)cc2)(c2ccc(O)cc2)c2ccccc21` gave EPAC2 antag 35.5µM*! and EPAC1 agonist inconclusive.
For COc1ncc2nc(-c3ccccc3)c(=O)n(Cc3cccs3)c2n1 the results were EPAC2 antag inconclusive and EPAC1 agonist 112µM*.
`Cc1nc2ccccc2nc1/C=C/c1ccc(N(C)C)cc1` gave EPAC2 antag inconclusive and EPAC1 agonist -52.6%.
`COc1cc2c(cc1OC)C(=O)N(C)CC2` gave EPAC2 antag -19.0% and EPAC1 agonist -15.8%.
For COCCn1c(=O)c(-c2cccc(C#N)c2)nc2cnc(Oc3ccccc3)nc21 the results were EPAC2 antag -20.1% and EPAC1 agonist inconclusive.
Screening COc1ncc2nc(-c3cccs3)c(=O)n(CCC#N)c2n1 returned EPAC2 antag -19.8% and EPAC1 agonist -30.6%.
Screening CCC(=O)c1ccc(O)cc1 returned EPAC2 antag 16.4% and EPAC1 agonist -11.8%.
`COCCn1c(=O)c(CCc2ccccc2)nc2cnc(Nc3cccc(OC)c3)nc21` gave EPAC2 antag -30.3% and EPAC1 agonist 112µM*.
For Cc1onc(-c2c(F)cccc2Cl)c1C(=O)N[C@@H]1C(=O)N2[C@@H]1SC(C)(C)[C@@H]2C(=O)O the results were EPAC2 antag -4.2% and EPAC1 agonist 11.8%.
`CN(C)C(=O)c1ccc(-c2nc(N(C)Cc3ccco3)c3ccccc3n2)cc1` gave EPAC2 antag -21.0% and EPAC1 agonist inconclusive.
Screening CN(Cc1ccco1)c1nc(-c2cccc(C#N)c2)nc2ccccc12 returned EPAC2 antag -11.9% and EPAC1 agonist 100µM*.
Cc1cc(O)c2c(c1)O[C@@]1(C)CC[C@H]3C(C)(C)CCCC34CO[C@@H]2[C@H]41 (some centres undefined) was read as EPAC2 antag inconclusive and EPAC1 agonist -16.6%.
C#CCN(Cc1nc(N2CCOCC2)c2ccc(Cl)cc2n1)Cc1ccco1 was read as EPAC2 antag 50.1µM* and EPAC1 agonist 4.9%.
`CCc1ccc2c(c1)N(CC(C)CN(C)C)c1ccccc1S2` (centres undefined) gave EPAC2 antag -19.0% and EPAC1 agonist -29.8%.
For Cc1nc2cnc(Oc3ccccc3)nc2n(Cc2cccs2)c1=O the results were EPAC2 antag inconclusive and EPAC1 agonist 24.5%.
Cc1c(N)nc(C(CC(N)=O)NCC(N)C(N)=O)nc1C(=O)NC(C(=O)NC(C)C(O)C(C)C(=O)NC(C(=O)NCCc1nc(-c2nc(C(=O)NCCCN[C@@H](C)c3ccccc3)cs2)cs1)C(C)O)C(O[C@@H]1O[C@@H](CO)[C@@H](O)[C@H](O)[C@@H]1O[C@H]1O[C@H](CO)[C@@H](O)[C@H](OC(N)=O)[C@@H]1O)c1cnc[nH]1 (some centres undefined) was read as EPAC2 antag -0.7% and EPAC1 agonist 8.5%.
COc1cccc(Cn2c(=O)c(-c3ccc(Cl)cc3)nc3cnc(N4CCNCC4)nc32)c1 was read as EPAC2 antag 50.1µM* and EPAC1 agonist inconclusive.
COc1ncc2nc(-c3cccs3)c(=O)n(Cc3cccs3)c2n1 was read as EPAC2 antag -18.3% and EPAC1 agonist inconclusive.
For O=C(O)c1cc(O)c2c(c1)[C@H]([C@H]1c3cc(C(=O)O)cc(O)c3C(=O)c3c(O[C@@H]4O[C@H](CO)[C@@H](O)[C@H](O)[C@H]4O)cccc31)c1cccc(O[C@@H]3O[C@H](CO)[C@@H](O)[C@H](O)[C@H]3O)c1C2=O the results were EPAC2 antag 79.4µM* and EPAC1 agonist inconclusive.
Screening COc1ccc(OC)c(/C=C/c2nc3ccccc3nc2C)c1 returned EPAC2 antag inconclusive and EPAC1 agonist 100µM*.
O=C1OC2(c3ccccc31)c1cc(I)c(O)c(I)c1Oc1c2cc(I)c(O)c1I was read as EPAC2 antag inactive and EPAC1 agonist 31.6µM*.
`Cc1nc2cnc(N(C)C)nc2n(Cc2cccs2)c1=O` gave EPAC2 antag -30.5% and EPAC1 agonist -14.3%.
Cc1[nH]c2ccccc2c1/C=C/c1nccc2ccccc12 was read as EPAC2 antag inconclusive and EPAC1 agonist 28.4%.
`CCCCCCC(=O)O[C@H]1CC[C@H]2[C@@H]3CCc4cc(O)ccc4[C@H]3CC[C@]12C` gave EPAC2 antag -19.1% and EPAC1 agonist -110.7%.
